Screening data from PubChem BioAssay.
KLF5 inhibitor: kruppel-like factor 5 inhibition. inhibition, % at 5 µM. DLD-1 KLF5 promoter-luciferase reporter, luminescence. AID 1700. 290,000 tested, 0.23% active;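 active = inhibition above a per-plate limit of that plate's mean compound inhibition plus 3 SD, cut at about 60% in these data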;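 also: 0% = DMSO wells and 100% = LY294002 at 200 µM; higher means less KLF5 promoter-driven luciferase light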
aSyn UTR inh: MLPCN primary screen, SNCA 5' untranslated region; alpha-synuclein 5'UTR reporter, inhibitor activity; inhibition, % (tested at 7.5 µM); 300,000 tested, 0.82% active; AID 1813; in the data active = inhibition above about 60%;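 also: H4 neuroglioblastoma cells stably carrying SNCA 5'UTR luciferase fusion; 0% = DMSO wells and 100% = positive control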
Ba/F3 V617F tox: reduce viability of Ba/F3 cells dependent on JAK2V617F. Ba/F3 EpoR-JAK2V617F viability, ATP luminescence. inhibition, % at 5.6 µM. 220,000 tested, 1.1% active. AID 1446;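 active = inhibition above the campaign mean plus 3 SD over all tested compounds, cut at about 24% in these data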;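 also: cytokine-independent growth of Ba/F3 cells driven by EpoR plus mutant JAK2; 0% = DMSO-treated cells and 100% = JAK inhibitor I control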
BaF3 parental: counter-screen for JAK2V617F inhibitors: parental Ba/F3 viability inhibitors | 220,000 tested, 1.1% active | inhibition, % at 5.6 µM | CellTiter-Glo ATP luminescence;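 active = inhibition above a per-campaign cutoff, the mean inhibition of all tested compounds plus 3 SD, cut at about 27% in these data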;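 also: 0% = DMSO wells and 100% = JAK Inhibitor I control wells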
APP 5UTR inh: APP translation inhibition; 190,000 tested, 0.82% active; inhibition, % at 2 µM; SH-SY5Y APP 5'UTR-luciferase reporter, luminescence;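 active = inhibition above a set limit, derived from the sample mean plus 3 SD, cut at about 45% in these data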
IEC-6 tox: kills IEC-6 intestinal cells in KLF5 counter-screen; 290,000 tested, 0.78% active; inhibition, % at 5 µM; IEC-6 cytotoxicity, luminescence viability; in the data active = inhibition above about 22%;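 also: 0% = plate median of test compound wells and 100% = cytotoxic reference compound wells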
Starred values were filed as active, the others as inactive; / = not tested or not shown; ! = a repeat was not active. Most compounds without a hit are left out; they make up all but 2.1% or so of the library.

SMILES	KLF5 inhibitor	aSyn UTR inh	Ba/F3 V617F tox	BaF3 parental	APP 5UTR inh	IEC-6 tox
O=C1C(Cl)=C(NCCCN2CCOCC2)C(=O)N1CCc1ccccc1	19	-126	5	4	51*	8
CC(C)C(=O)NC(=S)/C=C1/N(C)c2ccccc2C1(C)C	-13	-11	30*	57*	-2	-6
O=C(Nc1cc(Cl)cc(Cl)c1)N1CCCC1	-19	-3	-4	7	/	-4
CC#CC[N+](C)(C)CCCCCCCC	27	5	66*	63*	/	8
c1ccc(Cc2cc[n+](Cc3ccccn3)cc2)cc1	-22	3	57*	65*	/	2
Cc1ccc(N(C)S(=O)(=O)c2cc3c(cc2C)NC(=O)CO3)cc1	-6	19	/	/	/	-7
CC(C)(C)c1ccc(C(=O)N2CCCCCC2=O)cc1	47	91*	-1	5	57*	0
CCOc1ccc(-n2nc3cc(C)c(N)cc3n2)cc1	-3	26	/	/	/	-4
NC(N)=NC1=NC(=O)C(Cc2ccccc2)S1 (stereo unspecified)	-14	14	2	3	-4	-1
O=C(O)CC1S/C(=N/N=C/c2ccc([N+](=O)[O-])cc2)N(c2ccc(O)cc2)C1=O (stereo unspecified)	-8	-11	0	80*	-4	-3
Cn1c(N)c(C(=O)COC(=O)CC(NC(=O)c2ccccc2Cl)c2ccccc2)c(=O)n(C)c1=O (stereo unspecified)	-66	12	3	3	22	-2
COc1cc2c(cc1OC)C(C)N(C(=O)c1nccnc1C(=O)O)CC2 (stereo unspecified)	-6	-3	-3	-2	/	-3
CCC1CSC(=Nc2ccc(C)cc2)N1C(=O)CN1C(=O)NC2(CCCC2)C1=O (stereo unspecified)	-85	-24	/	/	/	-2
COc1ccccc1CN1CCNC(=O)C1CC(=O)NCCc1cnccn1 (stereo unspecified)	-12	7	-1	5	3	-1
Cc1nn(C)c(C)c1CN(C)C(=O)CCCC(=O)O	7	-3	-2	93*	-19	5
O=C(OC(C(=O)NCc1ccc2c(c1)OCO2)c1ccncc1)c1ccc(Cl)nc1 (stereo unspecified)	4	-5	4	81*	17	6
Oc1c(N=NC(=S)Nc2ccccc2F)c2ccccc2n1Cc1ccccc1	2	72*	-1	2	18	-10
COc1ccc(F)cc1CSc1nnnn1-c1ccc(O)cc1	9	11	/	/	/	-1
O=C(CCCOc1ccccc1)N1CCN(c2ccccc2)CC1	-75	-51	2	2	-24	8
CCCCCn1c2c(c(=N)c3ccccc31)CCC2	38	51	89*	69*	/	16
CCc1ccc2nc(NC(=O)Cn3cnc4ccccc4c3=O)sc2c1	-24	-59	33*	39*	-15	2
Cc1nc(NC(=O)c2ccccc2)sc1-c1csc(N)n1	-79	-39	61*	69*	-49	17
CCOC(=O)c1cnc(Nc2nc3ccccc3o2)nc1C	-110	86*	1	4	-104	-2
Clc1ccc2c(c1)C=Nc1c(NCc3ccccc3)ncnc1O2	-1	12	-2	3	-24	-1
CCOC(=O)c1ccccc1-c1csc(N)n1	-5	10	5	53*	-9	6
SMILES	KLF5 inhibitor	aSyn UTR inh	Ba/F3 V617F tox	BaF3 parental	APP 5UTR inh	IEC-6 tox
O=C(Nc1ccc(Cl)cn1)c1ccccc1[N+](=O)[O-]	-14	-77	2	5	-18	7
COc1cccc(CC2(CO)CCN(Cc3ccc4cccc(F)c4n3)CC2)c1	11	18	3	7	-6	2
C=CCn1c(-c2ccc(OC)cc2)nc2ccccc21	-24	-73	42*	38*	-11	1
Clc1ccc(-c2cn3cccnc3n2)cc1	-62	-132	0	6	-16	4
O=C1CN(C(=O)COC(=O)c2oc3ccccc3c2COc2ccccc2)c2ccccc2N1	-2	22	-3	2	45*	0
COc1ccc(NC(=S)Nc2ccc(Oc3ccccc3)cc2)cc1	-44	36	-2	8	-21	-5
COc1ccc(C(NC(C)=O)c2ccc3cccnc3c2O)c(OC)c1 (stereo unspecified)	/	83*	/	/	/	/
Cc1cc(Nc2cccc(Cl)c2Cl)n2ncnc2n1	-14	23	/	/	/	0
Fc1cccc(NC(=S)NNc2c3ccccc3nc3ccccc23)c1	-20	-7	-3	7	54*	8
Nc1ccc(O)cc1C(=O)OCC(=O)c1ccc(C2CCCCC2)cc1	-9	-37	71*	30*	49*	2
C#CCOCCOCCOCCNc1nc(N2CCN(C(=O)CCCCCCCCCCNC(=O)[C@H](CO)n3cc(CCCSC)nn3)CC2)nc(N2CCN(C(=O)CCCCCCCCCCNC(=O)[C@H](CO)n3cc(CCCSC)nn3)CC2)n1	/	-9	/	/	/	/
O=C(CNC(=O)c1ccccc1O)N/N=C/c1cc(Br)ccc1OC(=O)/C=C/c1ccco1	15	68*	-1	3	24	-5
COc1ccc(/C=N/NC(=S)Nc2cccc(C(=O)O)c2)cc1	-29	30	-3	3	-29	-3
COc1ccc(S(=O)(=O)N2CCCCCC2)cc1Br	-12	-3	2	17	2	5
CN(C)c1nc(-c2ccccn2)nnc1-c1ccccc1	22	79*	4	7	30	12
CCOC(=O)N1CCN(S(=O)(=O)c2ccc(C(=O)NNc3nc4c(C)cc(C)cc4s3)cc2)CC1	9	71*	-5	-1	-22	0
C(#Cc1ccccc1)C[N+]1(CC#Cc2cccc3ccccc23)CCOCC1	-7	/	56*	50*	-1	-4
Cc1ccc(OCC(O)CNC2CCCC2)c(C)c1 (stereo unspecified)	-50	3	/	/	/	1
CCC(=O)NC(c1ccc(OC)cc1)c1cc(Cl)c2cccnc2c1O (stereo unspecified)	-5	81*	-2	-1	64*	2
Nc1nc(N)c2c(ccc3nccc32)[nH]1	4	49	94*	102*	/	71*
O=C(Cn1c2[n+](c3ccc(C(F)(F)F)cc31)CCCCC2)Nc1ccccc1	0	8	1	7	-2	2
CC(=O)c1ccc(-n2cc(-c3ccc(C(C)(C)C)cc3)[n+]3c2SCCC3)cc1	-4	-14	55*	62*	-19	5
CNC[C@H](Cc1ccccc1)NC[C@@H](Cc1cccc2ccccc12)NCCc1ccc(C)cc1	7	123*	/	/	/	-4
